# GSIS activator: GLuc luminescence reporter in INS-1E cells, primary screen for activators of glucose-dependent secretion of insulin; INS-1E GLuc reporter insulin secretion, 2-3 h; activation, % at 16.6 µM; actives 0.61% (n = 370,000);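 active = lowest replicate activation of at least 40%, so every replicate reaches that level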;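 also: 0% = median of neutral control wells and 100% = median of IBMX positive control wells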
# DENV2 CPE rescue: inhibitors of DENV2 cytopathic effect. DENV2-infected cells, cytopathic effect rescue, plate reader. CPE inhibition, % at 9.99 µM. actives 1.7% (n = 350,000); in the data active = CPE inhibition above about 20%, passing the limit was not always enough; inconclusive = no clear call, values can overlap the other calls; tested in BHK-21 cells;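 also: 0% = median of neutral control wells and 100% = median of positive control wells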
# ERAP1 HTS inh: ERAP1 (human) enzyme inhibition; inhibition, % at 10.7 µM; Q9NZ08; recombinant ERAP1, Leu-AMC fluorescence, 60 min; actives 0.15% (n = 340,000);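 active = mean replicate inhibition of at least 30%, or all replicates individually reaching that 30% level; inactive = mean below 30% and not every replicate reaching it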;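 also: 0% = neutral control wells and 100% = L-leucinethiol positive control wells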
# Target sequence (Q9NZ08 whole entry, looked up): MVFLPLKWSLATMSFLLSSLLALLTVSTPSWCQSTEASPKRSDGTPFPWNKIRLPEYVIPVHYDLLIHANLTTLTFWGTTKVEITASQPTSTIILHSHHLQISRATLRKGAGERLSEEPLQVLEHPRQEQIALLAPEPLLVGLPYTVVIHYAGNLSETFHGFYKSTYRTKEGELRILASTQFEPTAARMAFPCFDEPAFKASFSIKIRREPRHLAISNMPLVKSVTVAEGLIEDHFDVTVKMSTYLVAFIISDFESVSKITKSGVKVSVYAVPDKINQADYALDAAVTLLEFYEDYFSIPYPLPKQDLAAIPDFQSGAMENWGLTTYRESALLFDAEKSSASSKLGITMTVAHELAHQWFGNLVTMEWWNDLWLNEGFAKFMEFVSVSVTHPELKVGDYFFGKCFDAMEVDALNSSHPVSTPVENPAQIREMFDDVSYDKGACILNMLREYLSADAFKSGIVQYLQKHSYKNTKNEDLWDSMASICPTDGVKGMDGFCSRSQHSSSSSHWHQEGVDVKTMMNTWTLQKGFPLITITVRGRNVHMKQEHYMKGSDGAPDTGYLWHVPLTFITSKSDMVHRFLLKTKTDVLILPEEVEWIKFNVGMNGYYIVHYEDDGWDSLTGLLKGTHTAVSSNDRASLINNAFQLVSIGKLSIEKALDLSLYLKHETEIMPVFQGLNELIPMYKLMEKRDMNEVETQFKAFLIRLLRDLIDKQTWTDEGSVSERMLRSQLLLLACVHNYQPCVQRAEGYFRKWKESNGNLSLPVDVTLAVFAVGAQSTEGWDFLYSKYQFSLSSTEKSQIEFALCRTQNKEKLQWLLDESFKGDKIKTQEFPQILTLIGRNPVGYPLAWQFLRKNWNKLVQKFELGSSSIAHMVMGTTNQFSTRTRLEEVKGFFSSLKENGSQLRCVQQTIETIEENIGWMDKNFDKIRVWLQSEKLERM
# rRNA inh HTS: inhibits bacterial ribosomal RNA function over humanized ribosomes; AID 720706; GFP signal change (wild-type ribosome), % (concentration not given with the values); actives 1.6% (n = 350,000); E. coli WT GFP vs humanized-ribosome RFP mutants, fluorescence, 24 h; stronger effect = lower value; DMSO median 0, no signal -100;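 active = significant combined selectivity score with lowered wild-type GFP, culture density cut under 30%, mutant RFP and density less affected; inactive = any of these conditions unmet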
# CaV13 FRET inh: Primary screen for inhibitors of IQ motif and Ca2+-dependent inactivation inhibitor domain binding in CACNA1D, Förster resonance energy transfer in living cells, … | HEK cells, CFP/YFP FRET ICDI-IQ, plate reader, 10 min; percent FRET-ratio fall versus neutral wells | inhibition, % at 12.3 µM | actives 0.098% (n = 340,000);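 active = mean replicate inhibition of at least 30% and at least 1% of replicates passing that level; inconclusive = only one of the two criteria is met; inactive = neither criterion is met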;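 also: 0% = median of the neutral control wells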
# PGC1a acetyl inh: modulators of PGC1a acetylation; U2OS PGC1a acetylation, AlphaScreen anti-acetyl-lysine; with virally co-expressed GCN5 acetyltransferase; inhibition, % at 15.6 µM; actives 0.17% (n = 350,000); AID 651687;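 active = every replicate shows inhibition of at least 40%; inconclusive = mean inhibition at least 40% but some replicate below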;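 also: 0% = neutral control wells and 100% = positive control wells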
# Starred values were filed as active, the others as inactive; ? = inconclusive; nt = no result given; ! = not confirmed by another sample. An excerpt weighted towards active compounds, which were near 3.2% of everything screened.
SMILES,GSIS activator,DENV2 CPE rescue,ERAP1 HTS inh,rRNA inh HTS,CaV13 FRET inh,PGC1a acetyl inh
O=S(=O)(Nc1ccc(Br)cc1)c1cccc2cccnc12,-26,2,-1,-26*,-17,nt
COc1cccc(C#Cc2cnc3c(c2)C(=O)N([C@H](C)CO)C[C@@H](C)[C@H](CN(C)C(=O)C2CCC2)O3)c1,-7,20*,-4,-4,nt,7
CCOC(=O)CN(C)Cc1cn(C)nc1-c1ccc(Oc2ccccc2)cc1,-1,3,0,-20*,-3,-11
O=C(Nc1cccc(Cl)c1)N[C@@H]1CC[C@H](CCn2cc(Cc3ccccc3)nn2)O[C@H]1CO,-8,-1,-1,-14,nt,1
COc1cc(NC(=O)c2cccc(C)c2)ccc1NC(=O)c1cc2ccccc2o1,83*,-4,6,10,-18,nt
C[C@H]1CN([C@@H](C)CO)C(=O)c2cccc(NC(=O)CCCCCC(=O)Nc3ccccc3N)c2O[C@@H]1CN(C)Cc1ccc2c(c1)OCO2,-19,-6,-1,-12,nt,2
COc1ccccc1CCn1cnc(-c2ccc(Cl)cc2)c1CC(C)C,307*,?,-3,-33,-5,nt
O=C(OCc1nnc(-c2ccccc2)o1)C1=COCCO1,5,nt,nt,nt,nt,61*
CCN(CCO)c1ccc(Nc2cc(-c3ccc(-c4ccccc4)cc3)ncn2)cc1,nt,2,2,nt,-7,6
O=C(Nc1ccccc1F)N1CC(=O)N2[C@H](CO)[C@@H](c3ccc(-c4ccc(F)cc4)cc3)[C@@H]2C1,-21,nt,nt,-26,nt,nt
COc1ccc(S(=O)(=O)Nc2ccc3c(c2)C(=O)N([C@H](C)CO)C[C@H](C)[C@@H](CN(C)C(=O)Nc2ccccc2)OCCCC[C@@H](C)O3)cc1,-4,?,nt,1,nt,4
CC1=CCC[C@@H]2[C@@](C)(CC/C(C)=C/C(=O)O)[C@H](C)CC[C@@]12C,nt,25*,4,-2,-4,nt
COc1ccc(/C=N/Nc2nc(-c3ccc(Cl)cc3)cc(C(F)(F)F)n2)c(OC)c1,76*,nt,nt,nt,-4,nt
O=S(=O)(N[C@@H]1CC[C@@H](CCn2cc(C3CC3)nn2)O[C@H]1CO)c1ccc(Cl)cc1,-2,-7,0,2,nt,-2
CC(C)NC(=O)N[C@H]1CC[C@@H](CC(=O)NCCN2CCCC2)O[C@@H]1CO,5,?,1,4,nt,-2
COc1ccc(S(=O)(=O)N(C)C[C@@H]2Oc3c(NC(=O)NC4CCCCC4)cccc3C(=O)N([C@H](C)CO)C[C@@H]2C)cc1,-15,-2,1,-1,nt,15
COC(=O)C1=C(C)N(Cc2ccccc2)C(=NCc2ccc(OC)cc2)N[C@H]1c1cccc(F)c1,4,6,0,-57,-5,nt
CO[C@@H]1CN(C)C(=O)c2cc(NS(=O)(=O)c3ccc(Cl)cc3)ccc2OC[C@@H](C)N(C)C[C@@H]1C,0,-1,nt,-1,nt,-10
O=C(Nc1cccc2ccccc12)N1N=CCC1c1ccccc1 (stereo not drawn),1,0,2,-28*,0,3
CC1CCCN(c2nc(NCc3ccco3)nc(N)c2[N+](=O)[O-])C1 (stereo not drawn),27,3,6,-30,-3,nt
COCC#Cc1cnc2c(c1)C(=O)N([C@H](C)CO)C[C@@H](C)[C@H](CN(C)C(=O)CN1CCOCC1)O2,20,6,-2,0,nt,26
CCCN(C)C[C@H]1Oc2ncc(C#Cc3ccccc3OC)cc2C(=O)N([C@H](C)CO)C[C@H]1C,-3,-3,1,-6,nt,-6
N#Cc1cccc(OCCCN2CCC(C(O)(c3ccccc3)c3ccccc3)CC2)c1,-34,-1,-4,-44,-6,nt
COc1ccc2c3c([nH]c2c1)[C@H](CO)N(S(=O)(=O)c1ccc(C)cc1)CC31CN(C(=O)Cc2cccnc2)C1,6,27*,1,-5,nt,1
Cc1ccc(S(=O)(=O)N2C[C@@H]3N[C@H](C2)C3c2ccc(/C=C/c3ccccc3)cc2)cc1 (stereo partly drawn),502*!,-10,-1,-58,nt,-37
CCNC(=O)C[C@@H]1CC[C@@H]2[C@H](COc3ccc(NC(=O)Nc4cccc(F)c4)cc3C(=O)N2C)O1,0,?,1,-5,nt,-1

# Compound activity: PubChem, Broad Institute
